CHT allo act: allosteric activators of human choline transporter CHT. Q9GZV3. CHT-expressing cells, membrane potential dye, choline EC20; hits give high values; LV-AA mutant CHT in HEK293 cells. B-score at 10 µM. 310,000 tested, 0.49% active. AID 488977;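 active = initial fluorescence not abnormally high and integrated response B-score, plate-corrected, over 3 SD above library mean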
Kir21 block: blocks the mouse Kir2.1 inward-rectifier potassium channel | 310,000 tested, 0.85% active | B-score at 10 µM | AID 1672 | HEK293-Kir2.1, FluxOR thallium flux fluorescence; hits give low values;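 active = fluorescence ratio B-score at or below minus 3 SD of library scores, with starting-brightness B-score within 2 SD, cut at about -4.2 in these data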;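 also: channel flux triggered by added potassium and thallium sulfate stimulus; B-score of peak minus minimum fluorescence over baseline after thallium stimulus; more negative B-score means stronger Kir2.1 block with less thallium influx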
Target sequence (P35561 whole entry, looked up): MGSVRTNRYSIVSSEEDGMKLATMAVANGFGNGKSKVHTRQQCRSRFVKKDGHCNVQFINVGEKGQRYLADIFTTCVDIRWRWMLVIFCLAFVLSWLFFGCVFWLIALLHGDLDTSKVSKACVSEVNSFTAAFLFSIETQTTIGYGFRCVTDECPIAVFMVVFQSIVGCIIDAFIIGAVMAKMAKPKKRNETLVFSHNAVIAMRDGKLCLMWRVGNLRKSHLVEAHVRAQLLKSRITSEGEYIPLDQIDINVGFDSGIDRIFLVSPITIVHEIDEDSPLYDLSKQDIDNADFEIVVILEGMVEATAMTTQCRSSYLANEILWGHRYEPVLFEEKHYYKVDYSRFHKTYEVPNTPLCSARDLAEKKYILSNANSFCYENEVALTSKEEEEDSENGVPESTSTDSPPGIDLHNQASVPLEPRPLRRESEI
TAG inh: reduces triacylglycerol accumulation in H9c2 cells | inhibition, % at 12.5 µM | 230,000 tested, 0.66% active | Nile Red lipid (TAG) fluorescence; cells loaded with 200 µM oleic acid;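 active = pattern-corrected inhibition of lipid staining of at least 50% with the nuclear-stain viability signal not falling by more than 50%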
CHT block: inhibitors of human choline transporter CHT; Q9GZV3; CHT-expressing cells, membrane potential dye, choline response; hits give low values; B-score at 10 µM; 310,000 tested, 0.86% active; AID 488975;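 active = B-score over 3 SD under the library average, and starting fluorescence ratio not unusually high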;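 also: choline stimulus applied at its EC90 after an EC20 pre-addition; B-score computed on integrated fluorescence ratio after choline addition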
CHT act confirm: confirmation of human choline transporter (CHT) activators; shares compounds with CHT allo act; CHT-expressing cells, membrane potential dye fluorescence (FDSS); % of choline EC20–EC90 response window; HEK293 expressing CHT LV-AA mutant; choline added at its EC20; activation, % at 10 µM; 2,500 tested, 91% active;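 active = primary screen active, with duplicate mean activation above negative control mean plus 3 SD, cut at about 11% in these data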
HEK293 MP dye: CHT activator counter-screen hit in parental HEK293 cells; shares compounds with CHT allo act; membrane potential dye fluorescence (FDSS); measured after EC20 choline addition; ratio readout change at 10 µM, hits read low; 2,500 tested, 62% active; AID 623908;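 active = duplicate-averaged ratio beyond 3 SD from buffer wells, up or down, though filed actives are nearly all decreases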
A number is an active result; i = inactive; nt = no result shown. Most compounds without a hit are left out; they make up all but 2% or so of the library.

SMILES	CHT allo act	Kir21 block	TAG inh	CHT block	CHT act confirm	HEK293 MP dye
CC(=O)CCc1ccc(OCCCCN2CCC(Cc3ccccc3)CC2)cc1	i	i	i	i	14.7	-25.6
COCCN(CC(=O)Nc1cccc(C)c1C)C(=O)C1CCN(S(=O)(=O)c2ccccc2)CC1	nt	nt	i	nt	nt	nt
O=C(O)c1ccc2c(=O)n(-c3ccc(F)c(Cl)c3)c(=S)[nH]c2c1	i	i	i	i	nt	nt
CCCCCCSc1cc(-c2nc3ccc(C)cn3c2NCc2ccccc2)ccc1OC	i	i	i	i	nt	nt
COc1ccc(C[C@H]2CN3C(=NC[C@@H]3Cc3ccccc3)N2CCNC(=O)CCC2CCCCC2)cc1	9.6	-11	i	i	20	i
CC(C)(C)n1nnnc1C(c1cccnc1)N1CCN(C2CCCCC2)CC1 (configuration not stated)	i	i	nt	i	nt	nt
O=C(NCCc1ccc(F)cc1)c1cc([N+](=O)[O-])ccc1N1CCOCC1	i	i	i	i	i	i
CN(CC(=O)Nc1cccc(F)c1)C(=O)c1cc([N+](=O)[O-])ccc1N1CCCCC1	i	i	i	i	17	i
CCOC(=O)[C@H]1[C@H]2COc3ccc(Br)cc3[C@@H]2N2C(=O)N(c3ccccc3)C(=O)[C@@]12C	nt	nt	i	nt	nt	nt
CCOC(=O)c1nnn2c1nc(N1CCN(C)CC1)c1ccccc12	8.6	i	i	i	58	-67
COc1ccc(CCN(Cc2cc3cc(C)c(C)cc3nc2Cl)C(=O)C2CC2)cc1	9.18	i	nt	i	i	i
CC(=O)c1ccccc1NC(=O)c1ccc(OCc2c(C)noc2C)cc1	nt	nt	i	nt	nt	nt
Cc1ccc(NC(=O)CN(C)C(=O)COC(=O)CNS(=O)(=O)c2ccc(F)c(F)c2F)cc1	i	i	i	i	nt	nt
Cc1ccc(C2(c3noc(CN4CCC(C(=O)N5CCOCC5)CC4)n3)CCCC2)cc1	i	i	i	i	nt	nt
Oc1ccccc1-c1nc(NCc2ccco2)c2ccccc2n1	i	i	nt	i	nt	nt
Cc1ncsc1C(=O)O	i	i	i	i	nt	nt
Cc1ccn2c(Nc3ccccc3C)c(-c3cccnc3)nc2c1	i	i	i	i	40.7	-48.6
CN(C)CCNC(=O)c1cc2c(=O)n(C)c3ccccc3c2n1C	i	i	nt	i	41.8	-33.2
O=C(c1ccccn1)N(c1ccccc1)C1(C(=O)NC2CCCCC2)CCCCC1	i	i	i	i	nt	nt
COc1ccc(Cl)cc1C(=O)Nc1ccncc1	i	i	i	i	59.9	-42.1
c1coc(CNc2nc(N3CCCCC3)nc3ccccc23)c1	i	-4.57	i	i	13.5	i
CCN1C(=O)[C@H]2[C@H]3CN=C(SCc4ccccc4)N3[C@@](CC)(C(=O)OC)[C@H]2C1=O	nt	nt	i	nt	nt	nt
Cc1ccc(C(C)C)c(OCC(=O)Nc2ccc3c(c2)nc(CCN2CCCCC2)n3C)c1	i	i	nt	i	24.7	-26.9
CCCc1nc2c(C)cc(C)cc2c(N)c1CC	7.08	i	nt	i	44.2	-38.2
CCc1ccccc1NC(=O)CCN1C(=O)C2C3CCC(C3)C2C1=O (configuration not stated)	i	i	i	i	nt	nt
SMILES	CHT allo act	Kir21 block	TAG inh	CHT block	CHT act confirm	HEK293 MP dye
COc1ccc(-n2c(-c3ccc(Cl)cc3)c[n+]3c2CCCCC3)cc1	12.3	i	i	i	43.7	i
Oc1ccc(C[C@H]2CNC(=S)N2CC2CCCN2C[C@H](Cc2ccccc2)N2C[C@H](Cc3ccc(O)cc3)N(CCc3ccccc3)C2=S)cc1 (some centres not stated)	nt	nt	i	nt	nt	nt
C[C@H](CO)N1C[C@H](C)[C@@H](CN(C)Cc2ccncc2)Oc2c(NS(=O)(=O)c3ccccc3)cccc2C1=O	nt	nt	i	nt	nt	nt
Cn1cccc1C(=O)c1cccc([N+](=O)[O-])c1	i	i	i	i	nt	nt
Cc1cc(N2CCN(C3CCCCC3)CC2)n2nc(C)nc2n1	8.94	i	nt	i	56.0	-56.3
CCN=C(Nc1cccc(F)c1)SC1CC(=O)N(c2ccc(OC)cc2)C1=O (configuration not stated)	i	i	nt	i	nt	nt
Cc1nc(-c2ccc(Cl)cc2)sc1C1(C)CC(c2cccc([N+](=O)[O-])c2)=NO1 (configuration not stated)	i	i	i	i	nt	nt
Cc1ccc(C(C)NC(=O)C2CCCO2)cc1C (configuration not stated)	i	i	nt	i	nt	nt
CCCCNC(=S)N(C)/N=C/c1c(F)c(F)c(F)c(F)c1F	6.5	i	nt	i	17.3	i
O=C(c1nn(Cc2ccccc2)c(=O)c2ccccc12)N1CCc2ccccc2C1	8.4	i	nt	i	28	i
Cc1cc(NCCCn2ccnc2)n2nc(-c3ccc(Cl)cc3)cc2n1	8.93	i	i	i	37.7	-80.1
CC(=O)N1CCCC(C)(C(=O)Nc2ccc3nc(C)ccc3c2)C1 (configuration not stated)	nt	nt	i	nt	nt	nt
COC1=C(Nc2ccc(OC)cc2)C(=O)c2ccccc2C1=O	6.51	i	nt	i	11.8	-64.5
COc1cc(OC)c(NS(=O)(=O)c2c(C(=O)N3CCCCC3)c(C)n(C)c2C)cc1Cl	i	i	nt	i	nt	nt
Cc1ccc(CN(C)C(=O)CC2C(=O)NCCN2CC2CCCCC2)cc1 (configuration not stated)	i	i	i	i	nt	nt
COc1ccc(-c2c[n+]3c(n2-c2ccc(C)cc2)CCCCC3)cc1	12.2	i	i	i	13.1	i
Cc1ccc(S(=O)(=O)Nc2nncs2)cc1	9.5	i	nt	i	i	i
NC(N)=Nc1nc(-c2ccccc2)c2ccccc2n1	8.07	i	i	i	24.1	-52.1
O=C(NC1CCSc2ccccc21)c1cc([N+](=O)[O-])ccc1N1CCOCC1 (configuration not stated)	6.4	i	i	i	i	i
CCCc1cc(NCc2ccccn2)n2c(nc3ccccc32)c1C#N	i	i	i	i	nt	nt
Clc1ccc(-n2cccc2CN2CCc3c([nH]c4ccccc34)C2c2ccccn2)nc1 (configuration not stated)	7.04	i	i	i	40.1	i
COC(=O)c1ccc2nc(C)cc(Nc3ccccc3C)c2c1	6.59	i	i	i	43.5	-44.3
COC(=O)c1ccc(-c2nc(O)c3cnccn23)cc1	i	i	i	i	23.1	-37.2
CCc1cc(CNC(=O)c2ccc(OC3CCN(CCc4ccccc4)CC3)cc2)on1	6.45	i	nt	i	i	-25.3
CCOC(=O)Cn1c2c(c(=N)c3c1CCC3)CCC2	i	i	i	i	23.4	-47.5
SMILES	CHT allo act	Kir21 block	TAG inh	CHT block	CHT act confirm	HEK293 MP dye
CCN(CC)CCCNC(=O)c1cc2c(=O)n(C)c3ccccc3c2n1C	6.72	i	i	i	49.1	-23.2
Cc1cc(C(=O)N2CCCC(C(=O)c3cc(F)ccc3F)C2)c(C)o1 (configuration not stated)	i	i	i	i	nt	nt
Cn1ccnc1-c1nc2ccccc2[nH]c1=O	7.09	i	nt	i	63.1	-54.7
COc1ccc(C(=O)N2CCc3cc(OC)c(OC)cc3C2c2ccc(OC)c(OC)c2)cc1OC (configuration not stated)	i	i	nt	i	nt	nt
CCCCCOc1ccc(Br)cc1/C(C)=N/NC1=NCCN1	8.65	-13.8	68.8	i	55.0	i
O=C(O)c1ccc(S(=O)(=O)N2CCC3(CC2)CC(=O)c2ccccc2O3)cc1	i	i	i	i	nt	nt
COc1ccc(Br)cc1/C(C)=N/NC1=NCCN1	i	i	i	i	nt	nt
